This is an account of results in ChEMBL document CHEMBL1961873, “Compounds: GSK PKIS; Assays: Nanosyn kinase panel” (2012).

One assay deals with T1, Serine/threonine-protein kinase Nek1 (Homo sapiens) (UniProt Q96PY6).
T1 sequence (whole entry): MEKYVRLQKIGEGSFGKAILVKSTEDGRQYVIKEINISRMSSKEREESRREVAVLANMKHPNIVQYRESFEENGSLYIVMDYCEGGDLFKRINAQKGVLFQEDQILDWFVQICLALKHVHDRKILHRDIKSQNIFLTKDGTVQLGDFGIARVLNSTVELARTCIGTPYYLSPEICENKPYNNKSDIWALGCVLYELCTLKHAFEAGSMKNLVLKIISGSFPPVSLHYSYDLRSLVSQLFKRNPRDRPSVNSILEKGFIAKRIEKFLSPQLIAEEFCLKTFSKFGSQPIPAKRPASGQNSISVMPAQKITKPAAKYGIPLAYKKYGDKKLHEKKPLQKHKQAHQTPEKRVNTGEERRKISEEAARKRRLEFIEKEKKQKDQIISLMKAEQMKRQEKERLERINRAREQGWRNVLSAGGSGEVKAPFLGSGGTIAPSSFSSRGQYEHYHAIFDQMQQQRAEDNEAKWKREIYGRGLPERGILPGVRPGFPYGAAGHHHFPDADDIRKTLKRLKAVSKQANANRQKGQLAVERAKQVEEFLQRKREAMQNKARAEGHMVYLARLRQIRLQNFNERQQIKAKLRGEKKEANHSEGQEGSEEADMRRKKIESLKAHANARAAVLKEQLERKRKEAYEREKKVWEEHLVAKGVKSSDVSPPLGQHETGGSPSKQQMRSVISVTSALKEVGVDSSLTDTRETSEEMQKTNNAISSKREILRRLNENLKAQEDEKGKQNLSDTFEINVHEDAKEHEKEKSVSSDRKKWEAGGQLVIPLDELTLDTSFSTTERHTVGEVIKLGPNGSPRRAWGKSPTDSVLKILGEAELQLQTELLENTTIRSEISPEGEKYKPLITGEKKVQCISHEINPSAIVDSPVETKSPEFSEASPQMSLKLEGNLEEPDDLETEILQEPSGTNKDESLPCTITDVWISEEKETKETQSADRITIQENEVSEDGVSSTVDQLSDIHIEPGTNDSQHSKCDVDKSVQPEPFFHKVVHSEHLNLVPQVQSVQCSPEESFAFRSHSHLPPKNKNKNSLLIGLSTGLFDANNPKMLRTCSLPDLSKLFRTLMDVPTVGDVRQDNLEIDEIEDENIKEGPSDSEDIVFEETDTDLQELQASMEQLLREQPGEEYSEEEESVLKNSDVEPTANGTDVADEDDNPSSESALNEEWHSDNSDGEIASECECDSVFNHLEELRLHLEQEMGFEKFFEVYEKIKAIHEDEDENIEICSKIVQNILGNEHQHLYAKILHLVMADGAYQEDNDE
The conditions noted are these: at 1 µM.
Regarding `Fc1ccc(-c2c(-c3ccncc3)nc3n2CCS3)cc1`, the inhibition – broadly, the relative decrease from the control value, in per cent – was 3.2%.

As for `C/C(Nc1ccc(S(N)(=O)=O)cc1)=C1/C(=O)Nc2ccccc21`, the inhibition turned out to be 0.52%.

Consider `C[C@@H](Oc1cc(-n2cnc3ccc(OC4CCN(C)CC4)cc32)sc1C(N)=O)c1ccccc1Cl`, for which the inhibition turned out to be 38.1%.

As for `CCS(=O)(=O)c1ccc(OC)c(Nc2ncc(-c3ccccc3Cl)o2)c1`, the inhibition worked out at 4.41%.

For the compound `COc1cc(N2CCN(C(C)C)CC2)ccc1Nc1nc(Nc2ccc(F)cc2C(=O)NC[C@@H](O)CO)c2cc[nH]c2n1`, the inhibition worked out at 4.63%.

`Cc1nnc(-c2ccc(C)c(-c3ccc(C(=O)NCc4ccc(Cl)cc4)cc3)c2)o1`: the inhibition came to 4.54%.

For `COc1ccc2ncn(-c3cc(O[C@H](C)c4ccccc4Cl)c(C(N)=O)s3)c2c1`, the inhibition was found to be 24.8%.

On to `COc1cc(Nc2ncc3c(C)nc(-c4cccc(Oc5ccccc5)c4)n3n2)cc(OC)c1OC`, for which the inhibition came to 11.3%.

Turning to `CN(C)CCCNc1nccc(-c2c(-c3ccc(F)cc3)nn3cc(C(F)(F)F)ccc23)n1`, the inhibition came to 4.09%.

For `CS(=O)(=O)CCNCc1ccc(-c2ccc3ncnc(Nc4ccc(OCc5ccccc5)c(Br)c4)c3c2)o1`, the inhibition stood at 1.93%.

For `COc1cc2ncn(-c3cc(OCCc4ccccc4)c(C(N)=O)s3)c2cc1OC`, the inhibition came to 1.3%.

For the compound `O=C(NCC1CC1)c1ccc(-c2cccc(C(=O)NC3CC3)c2)cc1`, the inhibition worked out at 2.92%.

As to `CN1CCN(CCCNc2nc3ccc(Oc4ccc(NC(=O)Nc5cc(C(F)(F)F)ccc5F)cc4)cc3[nH]2)CC1`, the inhibition came to 0.88%.

Take `CN(C)c1ccc2c(c1)/C(=C/Nc1ccc(S(N)(=O)=O)cc1)C(=O)N2`: the inhibition is 2.38%.

As for `Clc1ccc(CNc2nccc(-c3cnn4ncccc34)n2)cc1`, the inhibition came to 19.8%.

As to `COc1cccc(-n2cnc3c(N/N=C/c4ccncc4)ncnc32)c1`, the inhibition was 9.07%.

Consider `COc1ccc2cc(-c3c(-c4ccncc4)nc(-c4ccc([S+](C)[O-])cc4C)n3C)ccc2c1` (stereo not drawn), for which the inhibition is 0.54%.

For `c1ccc(-c2n[nH]cc2-c2ccnc(-c3ccc(OCCN4CCOCC4)cc3)c2)nc1`, the inhibition was -2.23%.

Turning to `COc1cc2ncn(-c3cc(OCc4cccs4)c(C(N)=O)s3)c2cc1OC`, the inhibition was 7.88%.

As for `CNC(=O)c1cncc(/C=C/c2c(C)cccc2C)c1`, the inhibition amounted to 2.88%.

With `COc1cc(C)c(N(C)C(=O)CN(C)C)cc1Nc1nc(Nc2cccc(F)c2C(N)=O)c2cc[nH]c2n1`, the inhibition was determined as 1.66%.

Take `C#Cc1cccc(Nc2ncnc3ccc(OCCCCNCCS(C)(=O)=O)cc23)c1`: the inhibition stood at 8.52%.

Consider `COC(=O)Nc1nc2ccc(Sc3ccc(NC(=O)Nc4cc(C(F)(F)F)ccc4F)cc3)cc2[nH]1`, for which the inhibition was determined as 1.18%.

For `CCc1nccc2c1nc(-c1nonc1N)n2CC`, the inhibition came to 1.55%.

Turning to `COc1cc(Nc2ncc3c(C)nc(-c4cccc(C(F)(F)F)c4)n3n2)cc(OC)c1OC`, the inhibition stood at 21.8%.

As to `O=C1Nc2ccc(I)cc2C1=Cc1cc(Br)c(O)c(Br)c1`, the inhibition worked out at 3.61%.

As for `COc1cc2ncn(-c3cc(OCc4ccccc4C(F)(F)F)c(C(C)=O)s3)c2cc1OC`, the inhibition was 1.9%.

Turning to `O=C(Nc1ccc(Oc2ccc3[nH]c(NC(=O)c4ccccc4)nc3c2)cc1)Nc1cc(C(F)(F)F)ccc1F`, the inhibition is 2.89%.

Take `c1ccc(Oc2ccc(Nc3ncc(-c4ccccc4)o3)cc2)cc1`: the inhibition turned out to be 1.89%.

Take `Fc1ccc(-c2ncn(CCCN3CCOCC3)c2-c2ccncc2)cc1`: the inhibition is 0.52%.

Take `CCS(=O)(=O)c1ccc(OC)c(Nc2ncc(-c3cccc(-c4ccccc4F)c3)o2)c1`: the inhibition came to 1.67%.

On to `Fc1ccc(-c2nc3n(c2-c2ccncc2)CCS3)cc1`, for which the inhibition worked out at 2.98%.

On to `C[C@@H](Oc1cc(-n2cnc3ccc(OCC4CCN(C)CC4)cc32)sc1C(N)=O)c1ccccc1Cl`, for which the inhibition is 54.1%.

For `FC(F)(F)c1cccc(Nc2nccc(-c3cnn4nc(-c5ccccc5)ccc34)n2)c1`, the inhibition stood at 2.59%.

The target in another assay is T2, Serine/threonine-protein kinase Nek2 (Homo sapiens) (UniProt P51955).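 Further: mean inhibition value from the GSK PKIS kinase screening panel.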
T2 sequence (whole entry): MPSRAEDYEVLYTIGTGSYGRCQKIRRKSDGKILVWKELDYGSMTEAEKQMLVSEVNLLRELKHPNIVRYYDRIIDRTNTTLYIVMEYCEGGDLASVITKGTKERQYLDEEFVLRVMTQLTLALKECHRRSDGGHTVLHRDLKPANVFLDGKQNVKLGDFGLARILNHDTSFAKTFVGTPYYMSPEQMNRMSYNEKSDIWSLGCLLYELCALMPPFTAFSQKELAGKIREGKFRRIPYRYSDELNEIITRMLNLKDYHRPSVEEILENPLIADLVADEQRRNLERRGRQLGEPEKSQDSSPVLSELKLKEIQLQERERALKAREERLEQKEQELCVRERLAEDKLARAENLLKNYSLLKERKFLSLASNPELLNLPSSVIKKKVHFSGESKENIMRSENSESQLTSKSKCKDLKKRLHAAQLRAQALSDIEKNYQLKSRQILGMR
The conditions noted are these: at 0.1 µM.
Consider `Fc1ccc(-c2c(-c3ccncc3)nc3n2CCS3)cc1`, for which the inhibition was 2.33%.

Consider `C/C(Nc1ccc(S(N)(=O)=O)cc1)=C1/C(=O)Nc2ccccc21`, for which the inhibition was -0.14%.

`C[C@@H](Oc1cc(-n2cnc3ccc(OC4CCN(C)CC4)cc32)sc1C(N)=O)c1ccccc1Cl`: the inhibition was determined as 10.1%.

For the compound `CCS(=O)(=O)c1ccc(OC)c(Nc2ncc(-c3ccccc3Cl)o2)c1`, the inhibition came out at 0.42%.

As for `COc1cc(N2CCN(C(C)C)CC2)ccc1Nc1nc(Nc2ccc(F)cc2C(=O)NC[C@@H](O)CO)c2cc[nH]c2n1`, the inhibition amounted to 5.32%.

`Cc1nnc(-c2ccc(C)c(-c3ccc(C(=O)NCc4ccc(Cl)cc4)cc3)c2)o1`: the inhibition was 4.28%.

`COc1ccc2ncn(-c3cc(O[C@H](C)c4ccccc4Cl)c(C(N)=O)s3)c2c1`: the inhibition stood at 5.9%.

On to `COc1cc(Nc2ncc3c(C)nc(-c4cccc(Oc5ccccc5)c4)n3n2)cc(OC)c1OC`, for which the inhibition was determined as 7.11%.

On to `CN(C)CCCNc1nccc(-c2c(-c3ccc(F)cc3)nn3cc(C(F)(F)F)ccc23)n1`, for which the inhibition is 1.87%.

Regarding `CS(=O)(=O)CCNCc1ccc(-c2ccc3ncnc(Nc4ccc(OCc5ccccc5)c(Br)c4)c3c2)o1`, the inhibition worked out at 5.02%.

Take `COc1cc2ncn(-c3cc(OCCc4ccccc4)c(C(N)=O)s3)c2cc1OC`: the inhibition is 2.3%.

For the compound `O=C(NCC1CC1)c1ccc(-c2cccc(C(=O)NC3CC3)c2)cc1`, the inhibition is 1.96%.

Take `CN1CCN(CCCNc2nc3ccc(Oc4ccc(NC(=O)Nc5cc(C(F)(F)F)ccc5F)cc4)cc3[nH]2)CC1`: the inhibition is 0.71%.

Regarding `CN(C)c1ccc2c(c1)/C(=C/Nc1ccc(S(N)(=O)=O)cc1)C(=O)N2`, the inhibition amounted to 2.78%.

Turning to `Clc1ccc(CNc2nccc(-c3cnn4ncccc34)n2)cc1`, the inhibition turned out to be 0.93%.

On to `COc1cccc(-n2cnc3c(N/N=C/c4ccncc4)ncnc32)c1`, for which the inhibition is -1.74%.

For the compound `COc1ccc2cc(-c3c(-c4ccncc4)nc(-c4ccc([S+](C)[O-])cc4C)n3C)ccc2c1` (stereo not drawn), the inhibition was -0.64%.

As to `c1ccc(-c2n[nH]cc2-c2ccnc(-c3ccc(OCCN4CCOCC4)cc3)c2)nc1`, the inhibition is -2.95%.

Turning to `COc1cc2ncn(-c3cc(OCc4cccs4)c(C(N)=O)s3)c2cc1OC`, the inhibition was 4.6%.

`CNC(=O)c1cncc(/C=C/c2c(C)cccc2C)c1`: the inhibition came to 0.66%.

For `COc1cc(C)c(N(C)C(=O)CN(C)C)cc1Nc1nc(Nc2cccc(F)c2C(N)=O)c2cc[nH]c2n1`, the inhibition was found to be 3.24%.

Consider `C#Cc1cccc(Nc2ncnc3ccc(OCCCCNCCS(C)(=O)=O)cc23)c1`, for which the inhibition amounted to 5.28%.

As for `COC(=O)Nc1nc2ccc(Sc3ccc(NC(=O)Nc4cc(C(F)(F)F)ccc4F)cc3)cc2[nH]1`, the inhibition worked out at 0.6%.

`CCc1nccc2c1nc(-c1nonc1N)n2CC`: the inhibition turned out to be 0.45%.

With `COc1cc(Nc2ncc3c(C)nc(-c4cccc(C(F)(F)F)c4)n3n2)cc(OC)c1OC`, the inhibition amounted to 7.77%.

On to `O=C1Nc2ccc(I)cc2C1=Cc1cc(Br)c(O)c(Br)c1`, for which the inhibition was determined as 4.91%.

For `COc1cc2ncn(-c3cc(OCc4ccccc4C(F)(F)F)c(C(C)=O)s3)c2cc1OC`, the inhibition amounted to 3.91%.

Take `O=C(Nc1ccc(Oc2ccc3[nH]c(NC(=O)c4ccccc4)nc3c2)cc1)Nc1cc(C(F)(F)F)ccc1F`: the inhibition was determined as 4.15%.

Regarding `c1ccc(Oc2ccc(Nc3ncc(-c4ccccc4)o3)cc2)cc1`, the inhibition was found to be 1.83%.

Turning to `Fc1ccc(-c2ncn(CCCN3CCOCC3)c2-c2ccncc2)cc1`, the inhibition was -0.45%.

Regarding `CCS(=O)(=O)c1ccc(OC)c(Nc2ncc(-c3cccc(-c4ccccc4F)c3)o2)c1`, the inhibition was 0.99%.

As for `Fc1ccc(-c2nc3n(c2-c2ccncc2)CCS3)cc1`, the inhibition was 4.83%.

For `C[C@@H](Oc1cc(-n2cnc3ccc(OCC4CCN(C)CC4)cc32)sc1C(N)=O)c1ccccc1Cl`, the inhibition came out at 22.1%.

For `FC(F)(F)c1cccc(Nc2nccc(-c3cnn4nc(-c5ccccc5)ccc34)n2)c1`, the inhibition was determined as 1.73%.
